Test systems include NCI-H23 lung; NCI-H322M lung; HOP-62 NSCLC; NCI-H460 lung; HOP-92 NSCLC; NCI-H522 lung; A549/ATCC NSCLC; 786-0 renal; COLO 205 colon.
Assay in all cases: NCI-60 one-dose screen, 48 h (100 = growth as untreated, 0 = no growth, -100 = all killed)
Common to all, as to settings: 10 µM unless noted

The structures appear in SMILES notation. Compounds without any hit were thinned out: in the full panel of roughly 83,000, 20% have a hit.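 Negative percent growth values reflect cell death: -40 means 40% of the cells present at the start died, and -100 means all died.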 Unmarked numbers belong to inactive results. Calls of active or inactive are those of the source. How the source made its calls: active means growth percent below 10; inactive means the rest.

Take `O=c1oc2c(cnc3ccccc32)cc1-c1ccsc1`: the growth in the test with NCI-H23 lung is 99.8%; in the test with NCI-H322M lung, 110%; in the test with HOP-62 NSCLC it was 92.3%; with NCI-H460 lung, 99.9%; with HOP-92 NSCLC, 82.4%; with NCI-H522 lung, 97.4%. Moreover, the growth was 105% in the test on A549/ATCC NSCLC, 97.1% with 786-0 renal and 112% with COLO 205 colon.
With `CC(C)=NNc1ccccn1`, the growth was 68% in the test on NCI-H23 lung; 19.4% in the test with NCI-H322M lung; 32.8% in the test with HOP-62 NSCLC; 30% in the test with NCI-H460 lung; 40.4% in the test on HOP-92 NSCLC; 25.5% in the test on NCI-H522 lung. In addition, the values for the growth in the test on A549/ATCC NSCLC, in the test on 786-0 renal and in the test on COLO 205 colon were 35.1%, 61.7% and 3.92% (active), respectively.
On to `CC1=C(CCC(C)N(C)Cc2ccc(OCCCN3CCCC3)cc2)C(C)(C)CCC1` (stereo unspecified), for which the growth was 64% in the test on NCI-H23 lung; 55.5% in the test on NCI-H322M lung; 36.6% with HOP-62 NSCLC; 5.81% (active) in the test on NCI-H460 lung; 27.3% in the test on HOP-92 NSCLC; -52.2% (active) in the test on NCI-H522 lung. Moreover, the growth is 37.8% in the test with A549/ATCC NSCLC, 17.3% in the test on 786-0 renal and -78.8% (active) in the test on COLO 205 colon.
Turning to `Cc1cnc(C(=O)NNc2nc3sc4c(c3c(=O)n2C)C(C)CCC4)cn1` (stereo unspecified), the growth with NCI-H23 lung is 5.46% (active); in the test with NCI-H322M lung, 9.91% (active); with HOP-62 NSCLC it was -39.1% (active); with NCI-H460 lung it was 4.18% (active); in the test on HOP-92 NSCLC it was -9.03% (active); with NCI-H522 lung, -9.87% (active). Besides, the growth in the test on A549/ATCC NSCLC was -5.22% (active); in the test on 786-0 renal it was 0.305% (active); with COLO 205 colon it was 0.0868% (active).
Take `Cn1cccc1C(=O)C1C(c2cccc([N+](=O)[O-])c2)C2C3CCCCC3CN2C12C(=O)Nc1ccc(Cl)cc12` (stereo unspecified): the growth in the test with NCI-H23 lung was 49.3%; in the test on NCI-H322M lung it was 75.6%; in the test on HOP-62 NSCLC, 62.3%; in the test on NCI-H460 lung, 37.3%; in the test on HOP-92 NSCLC it was 35%; with NCI-H522 lung, 52.3%. Besides, the growth is 29.1% with A549/ATCC NSCLC, 66.4% with 786-0 renal and 20.6% with COLO 205 colon.
Consider `CC(=O)OCc1nc(C#N)c(N(C)C)o1`, for which the growth was 102% in the test with NCI-H23 lung; 99.8% in the test on NCI-H322M lung; 91.4% in the test on HOP-62 NSCLC; 103% in the test on NCI-H460 lung; 83% with HOP-92 NSCLC; 90.3% in the test with NCI-H522 lung. For the same compound, the values for the growth with A549/ATCC NSCLC, in the test with 786-0 renal and in the test on COLO 205 colon were 92.5%, 95% and 105%, respectively.
Regarding `CS(=O)(=O)C1=CN(CCO)C(=O)N2CCCN=C12`, the growth is 95.7% in the test on NCI-H23 lung; 93.1% in the test with NCI-H322M lung; 92.4% with HOP-62 NSCLC; 102% in the test on NCI-H460 lung; 101% in the test with HOP-92 NSCLC; 94.8% with NCI-H522 lung. Besides, the growth is 98.7% in the test on A549/ATCC NSCLC, 99.5% in the test on 786-0 renal and 97.8% in the test on COLO 205 colon.
Regarding `CCCNC(=O)Oc1ccc(/C(=C(/C)Cc2ccc(OC)cc2)c2ccc(OCCCN(C)C)cc2)cc1`, the growth was 82.4% in the test on NCI-H23 lung; 88.3% with NCI-H322M lung; 101% in the test on HOP-62 NSCLC; 73.3% with NCI-H460 lung; 51.7% with HOP-92 NSCLC; 78.5% with NCI-H522 lung. In addition, the growth was 77.6% with A549/ATCC NSCLC, 92% in the test on 786-0 renal and 71.6% with COLO 205 colon.
For the compound `S=C(Nc1ccc(-c2nc(N3CCOCC3)c3cccn3n2)cc1)Nc1cccnc1`, the growth in the test on NCI-H23 lung is 37.7%; in the test on NCI-H322M lung, 35.7%; in the test on HOP-62 NSCLC, 46.6%; in the test with NCI-H460 lung, 43.2%; in the test with HOP-92 NSCLC it was -3.48% (active); in the test on NCI-H522 lung, 4.32% (active). The growth in the test on A549/ATCC NSCLC was 24.1%; in the test with 786-0 renal, 36.7%; in the test on COLO 205 colon, 28%.
For the compound `CCn1c(=S)sc2c(Nc3ccc(F)cc3)nc(-c3cccnc3)nc21`, the growth with NCI-H23 lung is 66.2%; with NCI-H322M lung, 76.5%; with HOP-62 NSCLC it was 47.6%; with NCI-H460 lung, 64.5%; in the test with HOP-92 NSCLC, 18.4%; in the test with NCI-H522 lung, 40.5%. The growth in the test on A549/ATCC NSCLC is 48.7%; with 786-0 renal, 20.5%; in the test with COLO 205 colon it was 72.5%.
As for `N#CC1=C(c2ccc(Cl)cc2)Nc2c(c(-c3ccc(Cl)cc3)nn2-c2ccccc2)C12C(=O)Nc1ccc(Cl)cc12` (stereo unspecified), the growth was 42.3% in the test with NCI-H23 lung; 83.3% with NCI-H322M lung; 65% in the test with HOP-62 NSCLC; 35.5% with NCI-H460 lung; -3.13% (active) in the test on HOP-92 NSCLC; 25.7% with NCI-H522 lung. The growth was 31% in the test on A549/ATCC NSCLC, 59.1% in the test with 786-0 renal and 51% with COLO 205 colon.
On to `O=S(=O)(NCCCNc1nccc(-c2c(-c3ccc(F)c(O)c3)nc3occn23)n1)c1ccccc1`, for which the growth with NCI-H23 lung was 84.1%; in the test on NCI-H322M lung, 98.5%; in the test with HOP-62 NSCLC it was 102%; in the test with NCI-H460 lung, 75.7%; with HOP-92 NSCLC, 71%; in the test with NCI-H522 lung, 75.6%. Besides, the values for the growth with A549/ATCC NSCLC, with 786-0 renal and in the test on COLO 205 colon were 88.1%, 123% and 48.6%, respectively.
For `c1ccc(C2=NN[C@H](c3cn(-c4ccccc4)nc3-c3ccccc3)C2)cc1`, the growth is 59.3% in the test with NCI-H23 lung; 47.8% in the test with NCI-H322M lung; -14.5% (active) in the test on HOP-62 NSCLC; 29% with NCI-H460 lung; 34.6% in the test with HOP-92 NSCLC; 75.6% in the test with NCI-H522 lung. Also, the growth in the test with A549/ATCC NSCLC was 17.1%; in the test with 786-0 renal it was 6.85% (active); with COLO 205 colon it was 66.5%.
Consider `COc1ccc2[nH]cc(-c3nc(-c4c[nH]c5ccncc45)cs3)c2c1`, for which the growth was 76.6% with NCI-H23 lung; 67.6% with NCI-H322M lung; 27.6% in the test with HOP-62 NSCLC; -20.7% (active) in the test on NCI-H460 lung; 62.5% in the test with HOP-92 NSCLC; -18.8% (active) in the test on NCI-H522 lung. In addition, the growth with A549/ATCC NSCLC was 24%; with 786-0 renal, -86% (active); with COLO 205 colon it was -62.8% (active).
In the case of `Cc1ccc(-c2nc(N3CCNCC3)c3oc(-c4ccccc4)nc3n2)cc1`, the growth in the test with NCI-H23 lung was 35.3%; in the test on NCI-H322M lung, -78.5% (active); in the test on HOP-62 NSCLC it was -6.18% (active); with NCI-H460 lung it was -72.5% (active); in the test on HOP-92 NSCLC, -25.6% (active); in the test with NCI-H522 lung, -81.8% (active). Further, the growth in the test with A549/ATCC NSCLC was 3.88% (active); in the test on 786-0 renal it was -87.8% (active); in the test on COLO 205 colon, -91.1% (active).
Regarding `Cc1cccnc1NC(=S)Nc1ncccc1C`, the growth with NCI-H23 lung was 99.2%; in the test with NCI-H322M lung it was 107%; with HOP-62 NSCLC, 109%; in the test with NCI-H460 lung, 107%; in the test with HOP-92 NSCLC it was 109%; in the test on NCI-H522 lung, 88.9%. Besides, the growth in the test with A549/ATCC NSCLC is 110%; in the test with 786-0 renal, 90.1%; with COLO 205 colon it was 116%.
With `N#CC1=C(N)Oc2c(sc3c(F)cccc23)C1c1ccc(F)cc1` (stereo unspecified), the growth in the test with NCI-H23 lung was 38.9%; in the test with NCI-H322M lung, 49.3%; in the test on HOP-62 NSCLC it was 35.1%; in the test with NCI-H460 lung it was 11.6%; in the test on HOP-92 NSCLC, 44.5%; in the test on NCI-H522 lung, -3.69% (active). Besides, the figures for the growth in the test on A549/ATCC NSCLC, with 786-0 renal and in the test on COLO 205 colon were 25.7%, 19.8% and 13%, respectively.
Consider `CCCCCCCCCCCCCCCC(N)c1ccccc1` (stereo unspecified), for which the growth is -24.4% (active) with NCI-H23 lung; 92.9% in the test with NCI-H322M lung; -33.9% (active) with HOP-62 NSCLC; -66.8% (active) in the test on NCI-H460 lung; 31.4% in the test with HOP-92 NSCLC; 63.5% with NCI-H522 lung. Further, the growth in the test with A549/ATCC NSCLC was 31.9%; in the test on 786-0 renal, 1.55% (active); with COLO 205 colon, -57.8% (active).
`CN(C)CCCC1(c2ccc(F)cc2)OCc2cc(-c3cncc4ccccc34)ccc21` (stereo unspecified): the growth with NCI-H23 lung was 77.6%; with NCI-H322M lung it was 51.5%; with HOP-62 NSCLC it was 65%; in the test on NCI-H460 lung, 10.6%; in the test on HOP-92 NSCLC, 49.5%; in the test on NCI-H522 lung, 42.9%. The growth with A549/ATCC NSCLC is 46.9%; in the test on 786-0 renal it was 46.8%; in the test on COLO 205 colon, 16.3%.

For the origin of these results see PubChem BioAssay (NCI).
